In PubChem BioAssay AID588352 (The Scripps Research Institute Molecular Screening Center, 2011):
About 620 (0.17%) of roughly 360,000 compounds were called active. For the sample, actives were picked, then their nearest neighbours and some compounds at random. A number with no mark means an inactive call.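 Rule for the calls: active = inhibition above a per-campaign cutoff, the mean of all compounds plus 3 SD (cut at about 60% in these data); inactive = the rest.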

These molecules were tested against Nuclear receptor coactivator 3 (Homo sapiens) (UniProt Q9Y6Q9) (assay: NCOA3 GAL4-fusion reporter inhibition – cell-based, luminescence, primary screen (AID 588352;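 note: 0% = DMSO-treated cells and 100% = gossypol-treated cells at 36 µM; higher means less SRC3-driven luciferase light from the GAL4 reporter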)). Conditions: HEK293 GAL4-SRC3 luciferase reporter, at 3.6 µM, hits give high values.
Chain of Nuclear receptor coactivator 3 (Homo sapiens) (Q9Y6Q9 whole entry, looked up, the tested form may be a part): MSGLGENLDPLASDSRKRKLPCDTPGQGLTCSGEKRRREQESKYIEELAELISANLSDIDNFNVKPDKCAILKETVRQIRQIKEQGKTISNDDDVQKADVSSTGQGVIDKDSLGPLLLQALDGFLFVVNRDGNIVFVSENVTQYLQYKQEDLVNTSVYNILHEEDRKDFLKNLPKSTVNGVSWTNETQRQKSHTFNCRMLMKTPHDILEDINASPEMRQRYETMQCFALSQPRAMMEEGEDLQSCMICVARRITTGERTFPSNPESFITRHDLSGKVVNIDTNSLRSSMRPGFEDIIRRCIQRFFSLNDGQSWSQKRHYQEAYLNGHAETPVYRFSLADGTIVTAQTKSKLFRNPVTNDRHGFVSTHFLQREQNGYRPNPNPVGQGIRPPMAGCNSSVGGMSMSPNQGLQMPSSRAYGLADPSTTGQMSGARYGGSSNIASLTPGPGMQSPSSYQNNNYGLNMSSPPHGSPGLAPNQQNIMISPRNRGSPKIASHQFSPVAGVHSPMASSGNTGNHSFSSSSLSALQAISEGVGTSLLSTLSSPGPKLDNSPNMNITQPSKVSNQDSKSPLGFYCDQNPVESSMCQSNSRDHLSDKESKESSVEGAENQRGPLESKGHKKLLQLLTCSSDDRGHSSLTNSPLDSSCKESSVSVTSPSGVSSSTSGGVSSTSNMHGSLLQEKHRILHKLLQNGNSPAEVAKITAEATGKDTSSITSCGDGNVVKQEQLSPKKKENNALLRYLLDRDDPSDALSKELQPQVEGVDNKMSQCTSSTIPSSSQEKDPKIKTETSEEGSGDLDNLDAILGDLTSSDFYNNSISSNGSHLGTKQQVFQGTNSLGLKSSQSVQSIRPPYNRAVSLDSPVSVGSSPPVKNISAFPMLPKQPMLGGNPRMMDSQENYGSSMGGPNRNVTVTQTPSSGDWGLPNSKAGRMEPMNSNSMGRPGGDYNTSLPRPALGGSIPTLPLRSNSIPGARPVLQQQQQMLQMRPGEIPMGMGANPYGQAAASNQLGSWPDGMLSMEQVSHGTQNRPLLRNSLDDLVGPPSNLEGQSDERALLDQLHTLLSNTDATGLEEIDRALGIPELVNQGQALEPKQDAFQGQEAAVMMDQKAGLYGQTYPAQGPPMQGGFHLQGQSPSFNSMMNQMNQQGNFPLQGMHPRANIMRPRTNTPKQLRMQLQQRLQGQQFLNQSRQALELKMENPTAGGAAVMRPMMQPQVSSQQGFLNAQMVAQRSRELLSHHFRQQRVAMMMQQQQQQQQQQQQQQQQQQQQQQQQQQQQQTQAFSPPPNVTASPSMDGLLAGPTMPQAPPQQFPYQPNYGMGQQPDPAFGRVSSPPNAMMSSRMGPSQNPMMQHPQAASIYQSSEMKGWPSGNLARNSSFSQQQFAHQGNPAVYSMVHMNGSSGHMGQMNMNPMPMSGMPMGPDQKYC

| SMILES | inhibition |
| --- | --- |
| Cc1ccc(OCCNC(=O)c2cccc(S(=O)(=O)N3CCN(Cc4ccccc4)CC3)c2)cc1 | 0.45% |
| CC(=O)Nc1ccc(-c2ccnc3c2CC(C(=O)NC(C)C)O3)cc1 (stereo not drawn) | 10.3% |
| CCN1/C(=C\c2ccc3ccccc3[n+]2CC)Sc2cc(C)ccc21 | 64.7% (active) |
| CCCC(NCC(=O)Nc1ccccc1C(=O)NC1CC1)c1ccccc1 (stereo not drawn) | 4.81% |
| O=C(CCNS(=O)(=O)c1ccccc1)NCCSc1ccc(Br)cc1 | -5.67% |
| O=C(O)CCCn1cc(NC(=O)COc2cccc(Cl)c2)cn1 | 19.3% |
| O=C(O)C1CCN(C(=O)OCc2ccccc2)CC1 | -70.7% |
| CCNC(=O)C1(C)CCCN1C(=O)c1ccc(N(C)C)cc1 (stereo not drawn) | -7.5% |
| FC(F)(F)c1cc(C(F)(F)F)c2ccc(N3CCN(c4ccccc4)CC3)nc2n1 | 1.84% |
| CN(C)CC(C)(C)CNC(=O)c1cc(Br)cc(Br)c1O | -17% |
| CCN(CC(=O)Nc1c(F)cccc1F)C(=O)CN1c2cccc3cccc(c23)S1(=O)=O | -23.2% |
| Cc1cc(=O)oc2c(C(=O)c3ccccc3)c(OCC(N)=O)ccc12 | 14.2% |
| O=C(Cc1ccc(S(=O)(=O)N2CCOCC2)s1)Nc1ccc(Br)c(C(F)(F)F)c1 | 4.75% |
| CCc1ccc(Oc2nc([N+](=O)[O-])nn2C)cc1 | 12.1% |
| Cc1cc2ncn(CCCCOc3ccccc3)c2cc1C | -3.7% |
| CCc1nc2ccc(C(=O)NC3CCN(Cc4ccccc4)CC3)cn2c1N(C)CCN1CCOCC1 | 14.3% |
| CCN(CC)S(=O)(=O)N1CCC(C(=O)NC(C)CCc2ccccc2)CC1 (stereo not drawn) | 15.5% |
| Cc1ccc(OC(=O)c2ccccc2C(=O)OCC(F)(F)C(F)F)cc1 | 12% |
| CCn1c(/C=N/NC(=O)c2ccc(OC)cc2)nc2ccccc21 | 15.7% |
| CC(C)(C)c1ccc(Oc2ccc(N)cc2)cc1 | 82.3% (active) |
| Cc1cccc2cc(CN(C(=O)c3cccs3)c3ccccc3)c(=O)[nH]c12 | 15.8% |
| Cc1cc(C)c(C2C3=C(Nc4c2c(C)nn4-c2ccccn2)c2ccccc2C3=O)c(C)c1 (stereo not drawn) | 9.07% |
| CCN(Cc1ccccc1)C(=O)CN1C(=S)NC(C)(C)CC1C (stereo not drawn) | -5.54% |
